The record followed here is PubChem BioAssay.

Activity calls are given as the source filed them.

Assay [1] has as its system Human papillomavirus type 1a protein E7 (residues 44-93). Description: HPV1a E7 fragment binders on microarrays, primary screen, biochemical, small-molecule microarray, residues 44-93, 635 nm fluorescence (AID 1108).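 Note: E7 fragment applied at 1 µg/mL in TBST for 1 h at 4 C; score combines spot fluorescence with its signal to noise ratio.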 The note with it: small-molecule microarray binding, fluorescence 635 nm; higher = more signal.
Assay [2] is described as follows: modulators of HCV replicon luciferase signal, primary screen, HCV replication inhibitor project, Huh7 cells, luciferase reporter (AID 1109).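 Note: huh7 hepatoma cells harbouring a luciferase neomycin HCV replicon reporter; luciferase luminescence as measure of HCV replicon replication; test concentration not given here.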 The note with it: 48 h, higher = more signal. (In general: In antiviral work, replicon cells carry a viral genome segment that copies itself.)
In assay [3] the target is Left-right determination factor 2 (Homo sapiens) (UniProt O00292). Nature of the assay: LEFTY2 binders on small-molecule microarrays, primary screen, biochemical, small-molecule microarray, 635 nm fluorescence scan (AID 1110). The note with it: LEFTY2 binding, higher = more signal.
Sequence of Left-right determination factor 2 (Homo sapiens) (O00292 whole entry, looked up): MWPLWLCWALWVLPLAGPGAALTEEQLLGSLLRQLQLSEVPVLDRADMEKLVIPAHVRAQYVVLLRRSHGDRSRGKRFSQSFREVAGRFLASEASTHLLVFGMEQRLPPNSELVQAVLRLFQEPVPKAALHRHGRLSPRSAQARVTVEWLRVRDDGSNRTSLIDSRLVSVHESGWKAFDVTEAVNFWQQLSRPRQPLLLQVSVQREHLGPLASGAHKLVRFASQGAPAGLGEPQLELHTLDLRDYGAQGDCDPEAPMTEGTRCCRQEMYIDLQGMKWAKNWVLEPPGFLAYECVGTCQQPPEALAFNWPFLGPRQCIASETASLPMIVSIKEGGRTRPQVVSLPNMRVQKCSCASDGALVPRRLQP
Assay [4] deals with Calmodulin-1 (Homo sapiens) (UniProt P0DP23). Nature of the assay: CALM1 binders on microarrays, EGTA buffer, profiling panel, biochemical, small-molecule microarray, Cy5-labelled CALM1 (AID 1111).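 Note: labelled calmodulin applied in Tris saline Tween buffer holding calcium plus EGTA and DTT.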 The note with it: Cy5-CALM1 binding fluorescence, higher = more signal.
Assay [5] has the same target. Description: calcium-bound CALM1 binders on microarrays, profiling panel, artefact control for SMM control-protein annotation, biochemical, small-molecule microarray, Cy5-labelled CALM1, plus calcium (AID 1112).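 Note: score merges spot fluorescence with signal to noise from triplicate slides.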 The settings on record: Cy5-CALM1 binding fluorescence, higher = more signal.
A short description of assay [6]: small-molecule microarray binders of probe aWnt5a, primary screen, biochemical, biotinylated probe, 635/667 nm fluorescence (AID 1113).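 Note: score merges 667 nm fluorescence intensity with signal-to-noise per printed feature.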 The settings on record: higher = more signal.
Assay [7] can be described thus: small-molecule microarray binders of probe aShh, primary screen, biochemical, biotinylated probe, 635/667 nm fluorescence (AID 1114).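 Note: probe is biotin-labelled aShh protein from a stem cell growth factor screen; measures binding of labelled protein to compounds printed on the slide; score merges feature fluorescence at 667 nm with signal-to-noise.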 The note with it: higher = more signal.
Assay [8] is described as follows: small-molecule microarray binders of probe aNog, primary screen, biochemical, biotinylated probe, 635/667 nm fluorescence (AID 1115).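 Note: probe is biotinylated aNog protein used at 0.15 µg/mL for 1 h at 4 C; z-score combines 667 nm fluorescence of each spot with its signal to noise.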 The note with it: higher = more signal.
For assay [9], the target named is Torsin-1A-interacting protein 1 (Homo sapiens) (UniProt Q5JTV8). Description: LAP1 binders from COS7 cell lysate, primary screen, small-molecule microarray, 635/667 nm fluorescence (AID 1116). The note with it: COS7-hLAP1 lysate binding, 635 nm fluorescence, higher = more signal.
Sequence of Torsin-1A-interacting protein 1 (Homo sapiens) (Q5JTV8 whole entry, looked up): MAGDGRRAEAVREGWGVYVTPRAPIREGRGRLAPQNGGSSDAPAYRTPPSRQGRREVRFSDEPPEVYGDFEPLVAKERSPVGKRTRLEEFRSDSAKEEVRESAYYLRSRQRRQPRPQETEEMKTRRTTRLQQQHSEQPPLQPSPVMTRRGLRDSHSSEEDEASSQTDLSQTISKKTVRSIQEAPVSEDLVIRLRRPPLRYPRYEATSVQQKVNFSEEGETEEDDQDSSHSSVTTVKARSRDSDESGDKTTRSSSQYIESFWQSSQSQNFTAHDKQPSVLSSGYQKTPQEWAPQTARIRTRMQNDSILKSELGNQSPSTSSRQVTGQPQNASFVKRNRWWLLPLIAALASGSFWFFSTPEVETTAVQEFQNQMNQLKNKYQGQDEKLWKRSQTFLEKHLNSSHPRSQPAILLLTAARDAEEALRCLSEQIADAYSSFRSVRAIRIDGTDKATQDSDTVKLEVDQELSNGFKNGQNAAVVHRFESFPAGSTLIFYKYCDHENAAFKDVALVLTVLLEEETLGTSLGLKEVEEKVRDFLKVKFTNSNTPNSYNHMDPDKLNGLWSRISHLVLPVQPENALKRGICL
The target of assay [10] is Alpha-bungarotoxin (Bungarus multicinctus) (UniProt P60615). Description: alpha-bungarotoxin binders on microarray, profiling panel, artefact control for SMM control protein annotation, biochemical, small-molecule microarray, Alexa647 label, 635/667 nm fluorescence (AID 1117). The note with it: alpha-BTX-A647 binding fluorescence, higher = more signal.
Sequence of Alpha-bungarotoxin (Bungarus multicinctus) (P60615 whole entry, looked up): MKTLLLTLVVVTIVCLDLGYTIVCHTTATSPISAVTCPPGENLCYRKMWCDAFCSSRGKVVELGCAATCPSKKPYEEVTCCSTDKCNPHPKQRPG
A further assay addresses Albumin (Bos taurus) (UniProt P02769). Description: bovine serum albumin binders on microarray, profiling panel, artefact control for SMM control protein annotation, biochemical, small-molecule microarray, Alexa647 label, 635/667 nm fluorescence (AID 1118).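 Note: score merges 667 nm emission intensity and signal-to-noise per printed compound spot.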 The note with it: BSA-A647 binding, fluorescence 635 nm, higher = more signal.
Assay [11] is described as follows: small-molecule microarray binders of probe aXIP, primary screen, biochemical, NeuroSMM set, 635/667 nm fluorescence (AID 1119).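 Note: probe is the protein aXip251-270 applied at 1 µg/mL to compound-printed slides; binding of probe to printed compounds measured as 667 nm fluorescence plus signal to noise.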 The note with it: higher = more signal, called active from +8 up or from −8 down.
A short description of assay [12]: small-molecule binders of probe aNOTCH3, primary screen, biochemical, small-molecule microarray, 635/667 nm fluorescence (AID 1120).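 Note: probe is a biotin-tagged antibody raised against NOTCH3 rather than NOTCH3 protein; score merges spot fluorescence near 667 nm with spot signal to noise.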 The settings on record: higher = more signal.
The nature of assay [13]: small-molecule binders of probe aNOTCH2, primary screen, biochemical, small-molecule microarray, 635/667 nm fluorescence (AID 1121).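 Note: score merges feature fluorescence read at 667 nm with its signal to noise.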 The settings on record: higher = more signal.
Assay [14] has as its target Carbonic anhydrase 2 (Homo sapiens) (UniProt P00918). Description: CAII small-molecule binders, profiling panel, biochemical, small-molecule microarray, Alexa647-labelled CAII (AID 1122). The settings on record: CAII-A647 binding fluorescence, higher = more signal.
Assay [15] is described as follows: COS7 lysate on small-molecule microarray, probe aHis, 635 nm (AID 1123).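 Note: z-score combines 667nm fluorescence intensity with signal-to-noise per printed compound spot.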 The note with it: COS7 cell lysate, fluorescence, higher = more signal.
Assay [16] can be described thus: compound binding in COS7 lysate, probe aLAP1, primary screen, cell lysate, small-molecule microarray (AID 1124).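 Note: lysate comes from COS7 cells expressing LAP1 and is applied at 0.3 µg/mL; score merges spot fluorescence near 667 nm with signal-to-noise over triplicate slides.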 The settings on record: probe aLAP1, fluorescence, higher = more signal.
The test system of the next assay is Sam68 (KHDRBS1). Description: Sam68 small-molecule binders, primary screen, biochemical, small-molecule microarray, 635 nm fluorescence (AID 1125).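 Note: score merges 667 nm channel intensity with signal to noise over triplicate slides.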 The note with it: small-molecule microarray binding, higher = more signal.
Assay [17] has as its system Chordin-like protein 2 (CHRDL2). Description: CHRDL2 small-molecule binders, primary screen, biochemical, small-molecule microarray, 635 nm fluorescence (AID 1126).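 Note: printed compound slides probed with Chrdl2 protein at 4 µg/mL for 1 h at 4 C; score merges 667 nm emission intensity with signal to noise over three replicate slides.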 The settings on record: small-molecule microarray binding, fluorescence 635 nm; higher = more signal.
In assay [18] the target is Concanavalin-A (Canavalia ensiformis) (UniProt P02866). Description: ConA small-molecule binders, primary screen, artefact control for SMM control protein annotation, biochemical, small-molecule microarray, Alexa647 label, 635 nm (AID 1127).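 Note: z combines 667 nm emission intensity with signal-to-noise across three replicate slides.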 The note with it: ConA-A647 binding fluorescence, higher = more signal.
Sequence of Concanavalin-A (Canavalia ensiformis) (P02866 whole entry, looked up): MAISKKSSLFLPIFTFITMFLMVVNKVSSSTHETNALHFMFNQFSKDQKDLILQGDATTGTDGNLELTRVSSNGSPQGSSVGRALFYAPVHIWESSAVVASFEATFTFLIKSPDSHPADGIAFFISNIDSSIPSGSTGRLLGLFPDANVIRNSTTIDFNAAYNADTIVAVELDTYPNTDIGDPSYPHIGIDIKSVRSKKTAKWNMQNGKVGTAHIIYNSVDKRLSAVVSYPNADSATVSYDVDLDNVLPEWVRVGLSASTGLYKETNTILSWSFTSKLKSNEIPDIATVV

Sequence of Albumin (Bos taurus) (P02769 whole entry, looked up): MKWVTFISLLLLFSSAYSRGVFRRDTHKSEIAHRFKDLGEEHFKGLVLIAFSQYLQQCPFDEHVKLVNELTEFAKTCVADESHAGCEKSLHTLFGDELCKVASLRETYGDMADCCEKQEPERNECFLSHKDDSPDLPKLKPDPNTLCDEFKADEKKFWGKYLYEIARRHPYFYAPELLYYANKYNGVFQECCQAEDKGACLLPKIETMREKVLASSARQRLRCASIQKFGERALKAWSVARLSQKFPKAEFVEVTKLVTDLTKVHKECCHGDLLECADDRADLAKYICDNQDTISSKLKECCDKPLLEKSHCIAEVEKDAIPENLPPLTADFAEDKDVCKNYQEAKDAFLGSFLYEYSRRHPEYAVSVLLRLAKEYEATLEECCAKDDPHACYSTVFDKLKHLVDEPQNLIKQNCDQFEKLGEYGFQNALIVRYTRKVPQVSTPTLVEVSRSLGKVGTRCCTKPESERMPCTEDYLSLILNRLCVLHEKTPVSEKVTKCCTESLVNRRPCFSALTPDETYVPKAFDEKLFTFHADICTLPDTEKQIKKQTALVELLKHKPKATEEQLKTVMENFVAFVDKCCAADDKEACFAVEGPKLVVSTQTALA

`CCCCN1CC=CC23O[C@@H]4/C=C\CCCOC(=O)C4[C@H]2C(=O)N(CCCO)[C@@H]3C1=O` (stereo not given in full): the composite z-score in assay [1] is 0.498; in [3] it was -1.08; in assay [4] it was -0.692; in assay [5] it was -0.298; in [6] it was -0.124; in assay [7] it was -0.0211. Also, the composite z-score in assay [8] was 0.13; in assay [9], 2.1; in assay [10], -0.803; in the assay with Albumin (Bos taurus) it was -0.314; in assay [12], -0.229; in [13], -0.18. In addition, the composite z-score in assay [14] was 0.939; in assay [15], 1.28; in assay [16], 1.82; with Sam68 (KHDRBS1) it was -0.158; in assay [17], -0.824; in assay [18], -1.4. In assay [2], this compound displayed a z-score of -0.381. Further, in [11], the composite Z-score was 0.949 (inactive).
Take `COc1ccc(CCNC(=O)[C@@]2(C)c3ccccc3C(=O)N(c3ccc(C)cn3)[C@H]2c2ccc(CO)cc2)cc1`: the composite z-score in assay [1] is -0.992; in assay [3], -0.839; in assay [4], -0.4; in assay [5], -0.141; in assay [6], -0.096; in assay [7], 1.9. The composite z-score in assay [8] was -0.118; in assay [9], 0.56; in [10], -0.438; with Albumin (Bos taurus), -0.252; in assay [12], -0.365; in assay [13] it was -0.0956. For the same compound, the composite z-score in assay [14] was 0.793; in assay [15] it was -0.335; in [16], 0.165; in the assay with Sam68 (KHDRBS1) it was 0.243; in assay [17] it was -1.02; in assay [18], -0.699. The same compound yielded a z-score in [2] of -0.583. Also, the composite Z-score in assay [11] was -0.133 (inactive).
For `COCCOC(=O)N1C(=O)[C@@]2(c3ccccc31)[C@H](C(N)=O)[C@H]1C(=O)O[C@H](c3ccccc3)[C@H](c3ccccc3)N1[C@@H]2c1ccc(O)cc1`, the composite z-score in assay [1] was 1.37; in [3], 0.113; in [4], 0.0186; in [5], -0.346; in assay [6] it was -0.199; in assay [7] it was -0.0769. Also, the composite z-score in [8] was -0.334; in assay [9] it was -0.602; in assay [10], -0.364; in the assay with Albumin (Bos taurus), 0.737; in assay [12], -0.162; in assay [13], -0.104. Moreover, the composite z-score in assay [14] is 0.54; in assay [15], 2.37; in assay [16] it was 0.325; with Sam68 (KHDRBS1), 0.371; in [17], -0.169; in [18], 0.237. Also, the z-score in assay [2] was -0.328. In addition, the composite Z-score in assay [11] is 0.573 (inactive).
As for `COc1ccc(C(=O)Nc2ccc(CN3C(=O)[C@]4(O[C@H](CC(=O)N5CCC[C@H]5CO)[C@@H]([Si](C)(C)c5ccc(OC)cc5)[C@@H]4C)c4ccccc43)cc2)cc1`, the composite z-score is 1.4 in [1]; 0.471 in assay [3]; 0.453 in assay [4]; -0.171 in [5]; -0.0445 in assay [6]; 0.0639 in assay [7]. Also, the composite z-score in [8] was 0.116; in assay [9], 1.08; in assay [10], 0.748; with Albumin (Bos taurus), -0.398; in assay [12], 0.218; in assay [13], -0.0681. In addition, the composite z-score in assay [14] is 0.298; in [15] it was 1.72; in [16] it was 0.394; with Sam68 (KHDRBS1) it was 1.29; in [17], 0.666; in assay [18], 0.884. For the same compound, the z-score in assay [2] was -3.86. For the same compound, the composite Z-score in assay [11] is 0.0524 (inactive).
For the compound `CN(C)CCCCCCNC(=O)[C@@H]1C[C@@H]2C(=O)N[C@@H](CCCC[N+](C)(C)C)C(=O)N2[C@@H]1c1ccc(O)cc1`, the composite z-score in [1] was -1.27; in [3] it was 0.839; in assay [4], -1.01; in [5], -0.702; in assay [6] it was -0.216; in [7], -0.358. The composite z-score in assay [8] was -0.277; in assay [9] it was 0.964; in assay [10] it was 0.257; with Albumin (Bos taurus), -0.793; in assay [12], 0.164; in [13], -0.231. In addition, the composite z-score in assay [14] came out at 0.797; in [15], 0.125; in assay [16], 0.246; in the assay on Sam68 (KHDRBS1), 0.794; in [17] it was 0.918; in assay [18], 0.898. The compound further yielded a z-score in assay [2] of 1.61. In assay [11], the composite Z-score is 1.56 (inactive).
